Source: PubChem (The Scripps Research Institute Molecular Screening Center)
PKA-R1A act – activates the PKA-R1A holoenzyme complex | actives 0.083% (n = 340,000) | AID 504707 | P00514+P68181 | activation, % at 11.4 µM | PKA-R1A dissociation, Cy5-IP20 fluorescence polarization; scaled: DMSO 0%, 113 µM cGMP 100%;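 active means percent activation above the mean of all tested compounds plus 3 SD, cut at about 19% in these data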;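 further: higher means more PKAc released from R1A so a rise in polarization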
pPAFAH FP inh – inhibitors of human plasma PAF acetylhydrolase (pPAFAH); inhibition, % at 3.39 µM; actives 1.5% (n = 330,000); AID 463082; recombinant pPAFAH, FP-rhodamine probe fluorescence polarization; Q13093;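 active means inhibition above the mean inhibition across the screen plus 3 SD, cut at about 25% in these data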;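 further: inhibitors block binding of the rhodamine activity-based probe so polarization drops; 0% = enzyme with DMSO and 100% = wells lacking pPAFAH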
PAFAH1B2 FP inh – PAFAH1B2 (human) inhibition. recombinant PAFAH1B2, FP-rhodamine activity probe, fluorescence polarization. inhibition, % at 3.39 µM. actives 1.2% (n = 340,000);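 active means inhibition above the mean of all tested compounds plus 3 SD, cut at about 24% in these data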;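 further: 0% = enzyme with DMSO and 100% = wells lacking PAFAH1B2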
Target sequence (P68402 whole entry, looked up): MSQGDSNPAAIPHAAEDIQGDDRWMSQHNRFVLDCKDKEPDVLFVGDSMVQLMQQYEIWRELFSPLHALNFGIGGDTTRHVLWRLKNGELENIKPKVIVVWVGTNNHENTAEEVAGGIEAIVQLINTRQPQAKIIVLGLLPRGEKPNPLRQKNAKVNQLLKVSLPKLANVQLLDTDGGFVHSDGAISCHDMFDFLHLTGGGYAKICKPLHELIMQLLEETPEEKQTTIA
PAFAH1B3 inh – inhibitors of human PAFAH1B3. Q15102. recombinant PAFAH1B3, FP-rhodamine probe, fluorescence polarization. inhibition, % at 3.39 µM. actives 0.28% (n = 340,000). AID 492972;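 active means inhibition above the screen-wide average of all tested compounds plus 3 SD, cut at about 25% in these data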;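 further: 0% = enzyme with DMSO only and 100% = wells lacking PAFAH1B3 protein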
Target sequence (Q15102 whole entry, looked up): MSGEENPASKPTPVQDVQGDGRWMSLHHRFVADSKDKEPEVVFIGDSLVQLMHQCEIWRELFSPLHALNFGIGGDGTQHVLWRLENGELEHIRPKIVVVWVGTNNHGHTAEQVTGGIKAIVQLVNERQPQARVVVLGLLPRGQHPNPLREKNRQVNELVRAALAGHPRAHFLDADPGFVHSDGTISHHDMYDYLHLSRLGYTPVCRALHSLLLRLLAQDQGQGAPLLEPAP
PKA-R2B act – activators of human PKA-R2B complex. P22694+P31323. PKA-R2B holoenzyme dissociation, Cy5-IP20 fluorescence polarization; R2B truncated from residue 108, S112A mutant; 0% DMSO only, 100% 113 µM cGMP. actives 0.079% (n = 340,000). activation, % at 11.4 µM;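 active means activation above a cutoff set at the mean over all compounds plus 3 SD, cut at about 18% in these data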;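 further: higher means more holoenzyme dissociation and a rise in polarization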
PAFAH2 FP inh – inhibitors of human PAFAH2; Q99487; recombinant PAFAH2, FP-rhodamine activity probe, fluorescence polarization; inhibition, % at 3.39 µM; actives 0.99% (n = 340,000);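 active means inhibition above the mean over all tested compounds plus 3 SD, cut at about 30% in these data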;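 further: inhibitors block probe labeling of enzyme so polarization drops; 0% = enzyme with DMSO and 100% = wells lacking PAFAH2 protein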
PAFAH2 confirm – PAFAH2 (human) inhibition, confirmed; shares compounds with PAFAH2 FP inh; recombinant PAFAH2, FP-rhodamine activity probe, fluorescence polarization; inhibition, % at 3.39 µM; actives 65% (n = 2,300); AID 493030;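 active means mean inhibition over three repeats above a set limit taken from the earlier primary screen, cut at about 30% in these data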;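 further: inhibitor blocks binding of rhodamine activity probe so polarization falls; 0% = enzyme with DMSO and 100% = wells lacking PAFAH2 protein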
* = called active by the depositor; x = no result shown. Most compounds without a hit are left out; they make up all but 2.6% or so of the library.

SMILES	PKA-R1A act	pPAFAH FP inh	PAFAH1B2 FP inh	PAFAH1B3 inh	PKA-R2B act	PAFAH2 FP inh	PAFAH2 confirm
COc1ccc(C(=O)OCC(=O)NC23CC4CC(CC(C4)C2)C3)c(OC)c1OC	9	23	11	10	2	86*	86*
CN(C(=O)c1ccccc1C(=O)OCC(=O)Nc1ccccc1)c1ccccc1	-8	4	7	2	-4	78*	77*
COc1ccc(CC(O)CO)cc1OCc1ccccc1 (configuration not stated)	2	x	x	x	-5	x	x
CCCOC(=O)c1cc(-c2ccc(C=O)o2)ccc1Cl	-7	14	1	1	-24	-4	x
O=C(COC(=O)C1CC2C=CC1C2)Nc1cccc(S(=O)(=O)N2CCCCCC2)c1 (configuration not stated)	1	16	3	12	2	36*	24
O=C(NCC(c1ccc(F)cc1)N1CCOCC1)c1ccc(OCc2ccccc2)cc1 (configuration not stated)	0	3	14	-1	7	4	x
O=C(Oc1ccccc1)N1CCCC1	-6	-3	-2	-6	7	2	x
CN(C)c1nc2c(c(N)nn2-c2ccc(Cl)cc2)c(=O)o1	6	-4	2	4	14	47*	41*
Cc1ccc(NC(=O)COC(=O)c2ccco2)cc1S(=O)(=O)N1CCOCC1	1	-6	2	-3	-2	66*	60*
O=C(COC(=O)c1ccco1)NCC1CCCCC1	-6	x	7	5	-4	80*	60*
O=C(COC(=O)C1=COCCO1)Nc1ccc(Br)cc1Br	-7	9	-1	4	1	58*	46*
CC(=O)Nc1ccc(C(=O)OCC(=O)NC(=O)NC(C)(C)C)cc1	-2	3	1	7	-1	41*	31*
O=C1Nc2ccc(F)cc2C12Nc1ccccc1-c1nnc(SCc3ccccc3F)nc1O2 (configuration not stated)	3	5	9	6	2	35*	15
COc1ccc(C(=O)ON=C2CCN(C)CC2)cc1	-4	3	5	1	4	75*	63*
COc1ccc(OC)c(Nc2nc(-c3sc(N)nc3C)cs2)c1	-1	23	-2	3	1	16	x
O=C(NN1CCOCC1)c1ccccc1NS(=O)(=O)c1ccc(F)cc1F	5	0	3	3	-8	70*	78*
COc1cc(/C=C/C(=O)OCC(=O)NC(=O)NC(C)(C)C)ccc1O	-16	3	6	11	-1	28	x
O=C(COc1cc2oc(=O)c3c(c2cc1Cl)CCC3)NCC(O)c1ccccc1 (configuration not stated)	4	2	0	0	2	-5	x
Cc1c(NC(=O)c2cccc(NC(=O)Cc3ccc(F)cc3)c2)c(=O)n(-c2ccccc2)n1C	-10	-1	3	8	-2	6	x
NS(=O)(=O)c1cc(C(=O)OCC(=O)NC2CCCCCCC2)ccc1Cl	3	x	16	6	-12	9	x
O=C(COC(=O)/C=C/c1ccccc1)NC1CCCCC1	0	9	3	3	0	76*	83*
COc1cccc(/C=C/C(=O)OCC(=O)NCCc2ccccc2)c1	8	5	-2	4	-13	32*	23
Cc1cc(C)cc(SCc2noc(C(=O)NCC3CCCO3)c2C(=O)O)c1 (configuration not stated)	0	0	7	9	4	36*	29
O=C(COC(=O)/C=C/c1ccco1)Nc1ncc(Cl)cc1Cl	-1	11	2	6	6	47*	27
Cc1nc(NC(=O)COC(=O)/C=C/c2ccco2)c(Cl)cc1Cl	4	13	0	3	-12	35*	18
SMILES	PKA-R1A act	pPAFAH FP inh	PAFAH1B2 FP inh	PAFAH1B3 inh	PKA-R2B act	PAFAH2 FP inh	PAFAH2 confirm
CCOc1ncccc1C(=O)OCC(=O)Nc1ccc(C(N)=O)cc1	2	1	2	4	-9	4	x
CCN(CC)C(=O)C1=C(C)N(CCCN2CCCC2=O)C(=O)C(CC(=O)NCCCCc2ccccc2)C1 (configuration not stated)	-1	x	x	x	5	x	x
CCOc1ccc(Br)cc1S(=O)(=O)Nc1ccc(C(=O)OCC(=O)Nc2ccc(C#N)cc2)cc1	-14	-12	-14	-41	-13	36*	30*
CC(Oc1ccc2ccc(=O)oc2c1)C(=O)NC1CC(C)(C)NC(C)(C)C1 (configuration not stated)	-12	2	-2	10	-2	3	x
O=C(COC(=O)/C=C/c1ccc(F)cc1)NC1CC1	-12	2	-1	1	-5	49*	37*
C1CCC(c2nn3c(-c4n[nH]c5c4CCC5)nnc3s2)CC1	-6	9	-1	-1	12	10	x
Cc1cccc(C(=O)Nc2cc(Cl)ccc2-n2cncn2)c1[N+](=O)[O-]	-4	8	2	1	-10	39*	31*
Cc1cc(C)cc(NC(=O)CCC(=O)N2CCSc3ccccc32)c1	4	12	6	1	1	0	x
Cc1ccc(S(=O)(=O)N(C)C)cc1NC(=O)COC(=O)C1CC1	-6	1	1	-1	-8	43*	34*
C=CCSC1=N/C(=C\c2ccc(C(=O)O)cc2)C(=O)S1	-8	-3	1	4	11	10	x
CC1CC1C(=O)OCC(=O)NC(=O)c1ccc(C(C)(C)C)cc1 (configuration not stated)	-9	2	3	9	-8	3	x
O=C(COC(=O)c1ccco1)Nc1ccc2[nH]c(=O)[nH]c2c1	6	-1	-4	6	-4	-2	x
N/C(CC1CC1(Cl)Cl)=N\OC(=O)c1ccccc1 (configuration not stated)	-1	3	7	-4	2	83*	78*
COc1cc(/C=C/C(=O)OCC(=O)NCc2ccco2)ccc1O	7	6	4	4	-15	66*	46*
O=C(COC(=O)c1n[nH]c2ccccc12)Nc1ccccc1F	-7	-11	4	-5	-5	44*	43*
